Results published in PubChem BioAssay (NCI).
This is part of a sample that, as a whole, favours compounds with a hit. Of some 79,000 tested, about 15% had one in any assay. Rule as the data show it: active = growth inhibition above about 70%; inactive = the rest.

Legend:
[1] = NCI Yeast Anticancer Drug Screen. Data for the rad50 strain (AID 155);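 also: 0% = growth of vehicle-only cultures of the same strain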; conditions: S. cerevisiae rad50 strain growth inhibition; at 50.0 µM; stronger effect = higher value
Summary of the method: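 A DNA repair-deficient yeast mutant serves as the test organism; compound-induced growth inhibition is calculated against vehicle-treated cells.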

[2] = NCI Yeast Anticancer Drug Screen. Data for the mec2-1 strain (AID 157); conditions: S. cerevisiae mec2-1 strain, at 50.0 µM, stronger effect = higher value
Summary of the method: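 Growth inhibition is read against vehicle-treated controls after compound exposure of the mec2-1 yeast strain, which is defective in DNA damage repair or cell cycle control.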

[3] = NCI Yeast Anticancer Drug Screen. Data for the sgs1 mgt1 strain (AID 161);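 also: 0% = growth of cultures given vehicle only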; conditions: S. cerevisiae sgs1 mgt1 strain, at 50.0 µM, stronger effect = higher value
Summary of the method: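 Yeast cells carrying a defined DNA-repair defect were exposed to test compounds. Growth inhibition was measured relative to vehicle-treated controls.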

[4] = NCI Yeast Anticancer Drug Screen. Data for the cln2 rad14 strain (AID 165);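 also: 0% = growth equal to vehicle treated cultures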; conditions: S. cerevisiae cln2 rad14 strain, at 50.0 µM, stronger effect = higher value
Summary of the method: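 Growth inhibition, relative to vehicle-treated controls, is the read-out. The test organism is a yeast strain with defined genetic alterations, cln2 rad14.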

[5] = NCI Yeast Anticancer Drug Screen. Data for the bub3 strain (AID 167); conditions: S. cerevisiae bub3 mutant strain, at 50.0 µM, stronger effect = higher value
Summary of the method: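 Inhibition values come from growth of compound-treated mutant yeast normalised to vehicle-treated controls.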

[6] = NCI Yeast Anticancer Drug Screen. Data for the mlh1 rad18 strain (AID 175); conditions: S. cerevisiae mlh1 rad18 strain growth inhibition; at 50.0 µM; stronger effect = higher value
Summary of the method: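 Cells of a genetically altered yeast strain, deficient in DNA damage repair, were treated with compound. Their growth was then compared with that of vehicle-treated cultures to give inhibition.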

Measured: growth inhibition

NC(=O)c1nnn(Cc2ccccc2)c1C(N)=O
inactive: [1] -13.9% | [2] -11.4% | [3] 12.6% | [4] -33.6% | [5] 8% | [6] 3.85%

N#CC1=C(O)NC(O)=C(C#N)C12C(=O)Nc1ccccc12
inactive: [1] 4.1% | [2] 2.85% | [3] 2.05% | [4] 3.15% | [5] 13.2% | [6] 10.3%

CN1CCC(OC(=O)C(O)C2CCCCC2)CC1 (stereo not given)
inactive: [1] 23.5% | [2] 23% | [3] 13.8% | [4] 31.2% | [5] 19.9% | [6] 41.8%

COc1cc(C(O)C(=O)c2cnc3cc([N+](=O)[O-])ccc3n2)ccc1O (stereo not given)
inactive: [1] 24.8% | [2] 11.3% | [3] -10.8% | [4] 2.15% | [5] -19% | [6] -1.95%

O=C(NC1CCC(CC2CCC(NC(=O)C34CC5CC(CC(C5)C3)C4)CC2)CC1)C12CC3CC(CC(C3)C1)C2 (stereo not given)
inactive: [1] -13% | [2] 7.6% | [3] 19.3% | [4] -6.25% | [5] -1.85% | [6] 4.35%

Cc1cccc(C)c1NC(=O)C(=O)C(C(=O)c1ccccc1-c1ccccc1)C1OC(=O)c2ccccc21 (stereo not given)
inactive: [1] 26.6% | [2] 15.4% | [3] 12.2% | [4] -29.6% | [5] 2.2% | [6] 23.6%

CCC(CC)CC(=O)OC/C(=N\Nc1ccc([N+](=O)[O-])cc1[N+](=O)[O-])c1ccc(-c2ccccc2)cc1
inactive: [1] -30.9% | [2] 0.15% | [3] -2.85% | [4] -33.8% | [5] -12.2% | [6] -7%

COC(=O)C1c2ccc(C)cc2-c2cc(C)ccc21
inactive: [1] 16.5% | [2] -36.9% | [3] 8.55% | [4] 17.4% | [5] 26.4% | [6] 32.6%

CCC(CC)c1ccc2ccccc2c1
inactive: [1] -22.2% | [2] 1% | [3] -11.6% | [4] -19.6% | [5] -6.55% | [6] -11.4%

O=C1OC(/C=C/c2ccccc2)C(=O)C1=O (stereo not given)
inactive: [1] -4% | [2] -4.55% | [3] -3.9% | [4] 25.4% | [5] -9.75% | [6] -9.95%

Cn1c(=O)c2[nH]c(=S)n(CC3CCCCC3)c2n(C)c1=O
inactive: [1] -1.95% | [2] -3.55% | [3] -8.4% | [4] -29% | [5] 0.1% | [6] 17.4%

N#Cc1cnc(SCC(=O)O)nc1N
inactive: [1] -27.2% | [2] -39.6% | [3] -15.5% | [4] 8.8% | [5] -36.2% | [6] -13.4%

O=C(O)c1ccc2ccc(F)cc2c1Cc1ccccc1
inactive: [1] -4.15% | [2] -10.2% | [3] 12.9% | [4] 8.3% | [5] -1.4% | [6] -16.5%

C[C@]12CCC(=O)O[C@@H]1CC[C@@H]1[C@@H]2CC[C@]2(C)[C@@H](O)CC[C@@H]12
inactive: [1] 20.9% | [2] 14% | [3] 42.3% | [4] 32.5% | [5] 27.2% | [6] 23.1%

COc1ccc(C(=O)CC(Sc2ccccc2N)c2ccc(OC)cc2)cc1 (stereo not given)
inactive: [1] -16.6% | [2] -17.9% | [3] 8.95% | [4] -10% | [5] 6.3% | [6] -7.3%

CC(=O)CC(=O)Nc1cc(C(F)(F)F)ccc1Cl
inactive: [1] 15.4% | [2] -25.6% | [3] -19.1% | [4] -0.3% | [5] -6.25% | [6] 3.05%

O=C(O)COc1ccc2ccccc2c1 (tested in a mixture with another compound)
inactive: [1] -36% | [2] -19.9% | [3] -26.3% | [4] -37.7% | [5] -0.1% | [6] -5.65%

CN(C)c1nc(=O)c2ccccc2o1
inactive: [1] -41% | [2] -14.1% | [3] -28.4% | [4] -36.5% | [5] -7.75% | [6] -5.05%

CCCCCCCC/C=C\CCCCCCCC(=O)N(CCOC(=O)CCC(=O)OCCN(C(=O)CCCCCCC/C=C\CCCCCCCC)C1CCCCC1)C1CCCCC1
inactive: [1] -5.15% | [2] -9.25% | [3] -17.4% | [4] -3.2% | [5] -4.25% | [6] 16.8%

COc1cc(C2c3cc4c(cc3OC(N3CCCCC3)C2C)OCO4)cc(OC)c1O (stereo not given)
inactive: [1] 1.45% | [2] -14.3% | [3] -14.3% | [4] 6.95% | [5] -18.5% | [6] -9.25%
